# The source made the active and inactive calls. Rule for the calls: active = hit-call score of the fitted dose curve at least 0.9, where 1 is the maximum; inactive = score below 0.9.
# What was measured:
# [1] = ATG_GRE_CIS: Attagene CIS-FACTORIAL HepG2 Assay for human Glucocorticoid Response Elements (GRE) (AID 2282947); details: HepG2 GRE cis-reporter, Attagene multiplex mRNA; actives raise or lower the signal
# Procedure, shortened: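 Cells (HepG2) bearing transfected cis-promoter reporter transcription units were treated with chemical for 24 hours. Reporter mRNA was measured via RT-PCR with capillary electrophoresis, and activity was fitted in both directions relative to DMSO.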
# [2] = ATG_ISRE_CIS: Attagene CIS-FACTORIAL HepG2 Assay for human Interferon Regulatory Factor 1 (IRF1) binding to an Interferon-Stimulated Response Element (ISRE) (AID 2282948); details: HepG2 ISRE cis-reporter (Attagene), mRNA transcription readout; actives raise or lower the signal
# Procedure, shortened: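 Endogenous transcription factor activity read as reporter transcript abundance via RT-PCR and capillary electrophoresis. HepG2 cells transiently transfected, 24 h chemical exposure. Gain or loss fitted against DMSO baseline.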
# [3] = ATG_M_32_CIS: Attagene CIS-FACTORIAL HepG2 Assay for M32 Transcription Factor (Internal Marker) (AID 2282949); details: HepG2 Attagene cis-factorial M32 reporter, mRNA; actives raise or lower the signal;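 note: background control marker of the multiplexed CIS panel rather than a real target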
# Procedure, shortened: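 HepG2 human liver cells transiently transfected with cis-promoter-driven multiple reporter transcription units, dosed 24 h. Reporter mRNA quantified by RT-PCR, FAM-labelled primer extension, HpaI digest and capillary electrophoresis; bidirectional fit versus DMSO baseline.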
# [4] = ATG_M_06_CIS: Attagene CIS-FACTORIAL HepG2 Assay for M06 Transcription Factor (Internal Marker) (AID 2282950); details: HepG2 Attagene CIS-FACTORIAL M06 internal marker reporter; actives raise or lower the signal
# Procedure, shortened: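 Terse: HepG2, transient MRTU transfection (FuGene 6), 24 h dosing; total RNA, oligo(dT) RT, PCR, FAM label, HpaI cut, capillary electrophoresis; bidirectional fit vs DMSO baseline; background-control endpoint.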
# [5] = molecular target: Hypoxia-inducible factor 1-alpha (Homo sapiens) (UniProt Q16665); assay: ATG_HIF1a_CIS: Attagene CIS-FACTORIAL HepG2 Assay for human Hypoxia Inducible Factor 1 (HIF1A) (AID 2282951); details: HepG2 Attagene cis-factorial HIF1a reporter transcription; actives raise or lower the signal
# Procedure, shortened: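 Transient MRTU transfection of human HepG2 liver cells, 24 h compound treatment, then total RNA isolation, oligo(dT) reverse transcription, PCR amplification, fluorescent labelling and capillary electrophoresis of reporter fragments. Gain or loss relative to DMSO.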
# [6] = molecular target: Hepatocyte nuclear factor 6 (Homo sapiens) (UniProt Q9UBC0); assay: ATG_HNF6_CIS: Attagene CIS-FACTORIAL HepG2 Assay for human Hepatocyte Nuclear Factor 6 (HNF6) (AID 2282952); details: HepG2 Attagene cis-factorial HNF6 reporter transcription; actives raise or lower the signal
# Procedure, shortened: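 Endogenous factor activity read in transiently transfected HepG2 via promoter-regulated reporter transcripts. RNA harvested 24 h post-dosing, reverse-transcribed, PCR-amplified, FAM-labelled, HpaI-digested and resolved by capillary electrophoresis; fitted in both directions against DMSO.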
# [7] = molecular target: Heat shock factor protein 1 (Homo sapiens) (UniProt Q00613); assay: ATG_HSE_CIS: Attagene CIS-FACTORIAL HepG2 Assay for human Heat Shock Transcription Factor 1 (HSE) (AID 2282953); details: HepG2 HSE cis-reporter, Attagene RNA transcription; actives raise or lower the signal
# Procedure, shortened: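 Read-out: fluorescence of reporter-specific RT-PCR fragments separated by capillary electrophoresis. HepG2 carrying transfected cis-element reporter units; 24 h dosing; activity fitted in both directions relative to DMSO baseline.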
# [8] = ATG_MRE_CIS: Attagene CIS-FACTORIAL HepG2 Assay for human Metal Responsive Element (MRE) (AID 2282954); details: HepG2 MRE cis-reporter transcription, Attagene multiplex; actives raise or lower the signal
# Procedure, shortened: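 Cells were transfected with cis-promoter reporter transcription units, then dosed for 24 h. RNA was reverse-transcribed, amplified, fluorescently labelled and resolved by capillary electrophoresis, and activity was fitted in both directions relative to DMSO.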
# [9] = ATG_PBREM_CIS: Attagene CIS-FACTORIAL HepG2 Assay for human Phenobarbital-responsive Enhancer Module (PBREM) (AID 2282955); details: HepG2 PBREM cis-reporter, Attagene multiplexed transcription; actives raise or lower the signal
# Procedure, shortened: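 Endogenous transcription factors in human liver HepG2 cells drive a PBREM cis-element reporter, whose transcript level after 24 h treatment is quantified by RT-PCR with capillary electrophoresis; activity fitted in both directions against DMSO.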
# [10] = molecular target: Paired box protein Pax-6 (Homo sapiens) (UniProt P26367); assay: ATG_Pax6_CIS: Attagene CIS-FACTORIAL HepG2 Assay for human Paired Box 6 (PAX6) (AID 2282956); details: HepG2 CIS-FACTORIAL PAX6 reporter transcription, RNA readout; actives raise or lower the signal
# Procedure, shortened: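 Read-out is reporter transcript level, measured by RT-PCR with fluorescent primer extension and capillary electrophoresis after 24 h dosing of transfected HepG2 cells. Activity in either direction fitted relative to DMSO control.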
# [11] = ATG_PXRE_CIS: Attagene CIS-FACTORIAL HepG2 Assay for human Pregnane X Receptor Element (PXRE) (AID 2282957); details: HepG2 Attagene CIS-FACTORIAL PXRE reporter, mRNA; actives raise or lower the signal
# Procedure, shortened: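 Reporter transcripts under endogenous PXR-responsive cis-regulation quantified from total RNA of transfected HepG2 cells 24 h post-dosing, via RT-PCR with fluorescent primer extension and capillary electrophoresis. Gain or loss of signal fitted against DMSO baseline.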
# [12] = ATG_PPRE_CIS: Attagene CIS-FACTORIAL HepG2 Assay for human Peroxisome Proliferator-activated Response Element (PPRE) (AID 2282958); details: HepG2 PPRE cis-element reporter, Attagene transcription factor profiling; actives raise or lower the signal
# Procedure, shortened: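 HepG2, transient MRTU transfection (cis promoter elements, endogenous TFs). 24 h dosing. RNA → oligo(dT) RT → PCR → 6-FAM primer extension → HpaI digest → CE. Bidirectional fit vs DMSO.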
# [13] = ATG_RORE_CIS: Attagene CIS-FACTORIAL HepG2 Assay for human RAR-related Orphan Receptor Element (RORE) (AID 2282959); details: HepG2 Attagene cis-factorial RORE reporter, mRNA; actives raise or lower the signal
# Procedure, shortened: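 Transient MRTU transfection of human HepG2 liver cells (FuGene 6); 24 h compound exposure; TriZol RNA, oligo(dT) RT, PCR, FAM labeling, HpaI cut, CE fragment analysis. DMSO = negative control/baseline.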
# [14] = ATG_Sox_CIS: Attagene CIS-FACTORIAL HepG2 Assay for human SRY-box transcription factor (SOX) (AID 2282960); details: HepG2 Attagene cis-factorial SOX reporter, mRNA; actives raise or lower the signal
# Procedure, shortened: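 Endogenous factor activity in human liver HepG2 cells carrying transfected cis-regulated reporter units. RNA taken 24 h post-dose, reverse-transcribed, PCR-amplified and sized by capillary electrophoresis. Gain or loss of signal fitted relative to DMSO.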
# [15] = molecular target: Transcription factor Sp1 (Homo sapiens) (UniProt P08047); assay: ATG_Sp1_CIS: Attagene CIS-FACTORIAL HepG2 Assay for human Specificity Protein 1 (Sp1) (AID 2282961); details: HepG2 Sp1 cis-reporter transcription, actives raise or lower the signal
# Procedure, shortened: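 Transient MRTU-transfected HepG2, 24 h compound exposure. Total RNA → oligo(dT) RT → PCR of reporter → 6-FAM primer extension → HpaI digest → CE. Endpoint fitted both directions vs DMSO.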
# [16] = ATG_SREBP_CIS: Attagene CIS-FACTORIAL HepG2 Assay for human Sterol Regulatory Element Binding (SREBP) (AID 2282962); details: HepG2 Attagene cis-factorial SREBP reporter, mRNA; actives raise or lower the signal
# Procedure, shortened: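 Endogenous SREBP activity read as cis-element-driven reporter transcript in transiently transfected HepG2, 24 h post-dosing; quantified via RT-PCR plus capillary electrophoresis of fluorescent fragments. Gain or loss of signal fitted relative to DMSO baseline.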
# [17] = molecular target: Signal transducer and activator of transcription 3 (Homo sapiens) (UniProt P40763); assay: ATG_STAT3_CIS: Attagene CIS-FACTORIAL HepG2 Assay for human Signal Transducer and Activator of Transcription 3 (STAT3) (AID 2282963); details: HepG2, Attagene cis-factorial STAT3 reporter transcription; actives raise or lower the signal
# Procedure, shortened: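 HepG2, MRTU-transfected, 24 h dosing. RNA → RT → PCR → FAM label → HpaI → CE. Bidirectional fit vs DMSO.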
# [18] = ATG_TA_CIS: Attagene CIS-FACTORIAL HepG2 Assay for human TA Basal Promoter (AID 2282964); details: HepG2 Attagene CIS-factorial TA basal promoter reporter; actives raise or lower the signal
# Procedure, shortened: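 Transfected HepG2, 24 h compound exposure; RNA → RT-PCR → FAM primer extension → HpaI cut → CE fluorescence. Gain/loss-of-signal fitted against DMSO negative control. Background-control readout.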
# [19] = ATG_TCF_b_cat_CIS: Attagene CIS-FACTORIAL HepG2 Assay for human T-Cell-Factor with beta-catenin (TCF/b-cat) (AID 2282965); details: HepG2 TCF/beta-catenin cis-reporter transcription, actives raise or lower the signal
# Procedure, shortened: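 HepG2 cells transiently transfected with multiple cis-promoter-regulated reporter transcription units, so endogenous transcription factor activity is measured. Reporter mRNA read 24 hours after dosing by RT-PCR, fluorescent labelling and capillary electrophoresis; bidirectional fitting against DMSO.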
# [20] = molecular target: Bile acid receptor (Homo sapiens) (UniProt Q96RI1); assay: ATG_IR1_CIS: Attagene CIS-FACTORIAL HepG2 Assay for human Nuclear Receptor Subfamily 1 Group H Member 4 (NR1H4), IR1 submotif (AID 2282946); details: IR1 reporter transcription, actives raise or lower the signal
# Procedure, shortened: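 Readout: reporter transcript levels by RT-PCR with fluorescent capillary electrophoresis, from HepG2 cells transiently transfected with multiplexed cis-regulated reporters and dosed 24 h. Gain- or loss-of-signal fitted versus DMSO negative control.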
# Sequence of Heat shock factor protein 1 (Homo sapiens) (Q00613 whole entry, looked up, the tested form may be a part): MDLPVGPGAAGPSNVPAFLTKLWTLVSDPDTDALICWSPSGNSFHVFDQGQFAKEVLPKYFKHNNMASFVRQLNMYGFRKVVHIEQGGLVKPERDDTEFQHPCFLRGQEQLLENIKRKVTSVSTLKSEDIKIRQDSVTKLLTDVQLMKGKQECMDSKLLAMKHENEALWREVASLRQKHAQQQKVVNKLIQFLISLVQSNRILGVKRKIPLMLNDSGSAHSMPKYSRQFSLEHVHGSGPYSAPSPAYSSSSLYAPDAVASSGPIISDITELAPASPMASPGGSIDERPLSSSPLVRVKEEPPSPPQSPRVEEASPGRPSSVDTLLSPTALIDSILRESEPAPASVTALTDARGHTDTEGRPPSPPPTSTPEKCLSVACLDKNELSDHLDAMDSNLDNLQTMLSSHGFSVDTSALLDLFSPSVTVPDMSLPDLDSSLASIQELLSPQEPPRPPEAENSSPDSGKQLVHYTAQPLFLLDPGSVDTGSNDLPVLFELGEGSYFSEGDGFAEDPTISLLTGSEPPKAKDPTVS
# Sequence of Signal transducer and activator of transcription 3 (Homo sapiens) (P40763 whole entry, looked up): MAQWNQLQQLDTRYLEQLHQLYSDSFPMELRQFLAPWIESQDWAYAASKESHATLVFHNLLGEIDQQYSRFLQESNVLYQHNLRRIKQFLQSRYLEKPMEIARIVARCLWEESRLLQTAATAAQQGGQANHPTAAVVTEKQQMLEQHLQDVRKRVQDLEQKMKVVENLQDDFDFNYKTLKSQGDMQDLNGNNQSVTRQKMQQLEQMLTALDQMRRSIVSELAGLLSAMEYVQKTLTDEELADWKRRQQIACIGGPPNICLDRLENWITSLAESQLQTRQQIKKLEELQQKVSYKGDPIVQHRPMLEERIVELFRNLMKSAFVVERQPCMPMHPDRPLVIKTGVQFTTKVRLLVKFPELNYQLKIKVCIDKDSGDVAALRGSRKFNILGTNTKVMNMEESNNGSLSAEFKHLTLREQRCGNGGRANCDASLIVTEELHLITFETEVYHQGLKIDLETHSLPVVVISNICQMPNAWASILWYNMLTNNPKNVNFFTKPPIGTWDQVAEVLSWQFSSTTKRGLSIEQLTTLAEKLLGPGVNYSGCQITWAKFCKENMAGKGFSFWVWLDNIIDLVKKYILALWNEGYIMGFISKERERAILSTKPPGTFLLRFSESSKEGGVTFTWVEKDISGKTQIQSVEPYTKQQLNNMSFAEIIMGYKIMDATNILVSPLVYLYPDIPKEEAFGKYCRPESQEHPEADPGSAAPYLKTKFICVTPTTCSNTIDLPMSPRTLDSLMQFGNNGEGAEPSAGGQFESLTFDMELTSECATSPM
# Sequence of Hepatocyte nuclear factor 6 (Homo sapiens) (Q9UBC0 whole entry, looked up): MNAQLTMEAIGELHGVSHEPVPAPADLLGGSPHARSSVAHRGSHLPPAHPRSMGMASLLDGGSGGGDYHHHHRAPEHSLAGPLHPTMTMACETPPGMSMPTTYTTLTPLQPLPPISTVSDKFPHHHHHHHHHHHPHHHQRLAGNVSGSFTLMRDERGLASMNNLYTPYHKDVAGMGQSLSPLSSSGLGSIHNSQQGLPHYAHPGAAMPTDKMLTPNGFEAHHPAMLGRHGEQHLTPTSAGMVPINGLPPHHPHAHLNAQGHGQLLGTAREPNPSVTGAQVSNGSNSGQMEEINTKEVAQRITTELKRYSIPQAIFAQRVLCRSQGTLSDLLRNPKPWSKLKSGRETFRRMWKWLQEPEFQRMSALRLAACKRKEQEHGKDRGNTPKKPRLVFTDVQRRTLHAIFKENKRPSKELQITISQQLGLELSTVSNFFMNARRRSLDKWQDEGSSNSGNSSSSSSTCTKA
# Sequence of Transcription factor Sp1 (Homo sapiens) (P08047 whole entry, looked up): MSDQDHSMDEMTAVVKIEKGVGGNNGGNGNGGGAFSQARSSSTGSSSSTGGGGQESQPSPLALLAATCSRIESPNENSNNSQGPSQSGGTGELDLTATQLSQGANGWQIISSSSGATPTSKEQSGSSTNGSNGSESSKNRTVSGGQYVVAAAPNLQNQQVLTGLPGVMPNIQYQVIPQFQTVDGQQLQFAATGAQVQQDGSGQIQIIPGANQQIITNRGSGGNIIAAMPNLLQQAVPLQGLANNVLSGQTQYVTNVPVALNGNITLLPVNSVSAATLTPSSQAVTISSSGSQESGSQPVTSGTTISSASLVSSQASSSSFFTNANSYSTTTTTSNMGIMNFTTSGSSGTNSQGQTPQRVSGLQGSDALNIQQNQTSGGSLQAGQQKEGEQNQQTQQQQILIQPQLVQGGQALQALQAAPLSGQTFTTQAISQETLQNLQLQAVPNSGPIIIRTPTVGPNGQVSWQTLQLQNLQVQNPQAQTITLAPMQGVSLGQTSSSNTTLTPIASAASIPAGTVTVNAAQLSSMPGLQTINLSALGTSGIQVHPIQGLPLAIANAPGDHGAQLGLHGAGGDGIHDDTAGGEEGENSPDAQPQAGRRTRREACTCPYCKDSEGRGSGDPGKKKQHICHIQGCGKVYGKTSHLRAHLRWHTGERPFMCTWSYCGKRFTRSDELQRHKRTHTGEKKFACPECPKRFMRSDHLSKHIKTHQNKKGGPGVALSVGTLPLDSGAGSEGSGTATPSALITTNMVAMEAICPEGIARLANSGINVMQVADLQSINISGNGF
# Sequence of Paired box protein Pax-6 (Homo sapiens) (P26367 whole entry, looked up): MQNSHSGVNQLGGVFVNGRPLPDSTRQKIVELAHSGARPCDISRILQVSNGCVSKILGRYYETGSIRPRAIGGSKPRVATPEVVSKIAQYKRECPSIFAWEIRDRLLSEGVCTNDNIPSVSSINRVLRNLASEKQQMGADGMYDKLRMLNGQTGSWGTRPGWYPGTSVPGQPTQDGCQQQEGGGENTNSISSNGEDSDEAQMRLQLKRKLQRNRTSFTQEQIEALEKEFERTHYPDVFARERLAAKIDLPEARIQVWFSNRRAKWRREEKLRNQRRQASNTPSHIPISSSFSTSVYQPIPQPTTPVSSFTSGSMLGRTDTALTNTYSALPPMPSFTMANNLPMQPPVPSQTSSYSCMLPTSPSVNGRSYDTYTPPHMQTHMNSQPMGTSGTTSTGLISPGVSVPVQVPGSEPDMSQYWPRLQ
# Sequence of Hypoxia-inducible factor 1-alpha (Homo sapiens) (Q16665 whole entry, looked up, the tested form may be a part): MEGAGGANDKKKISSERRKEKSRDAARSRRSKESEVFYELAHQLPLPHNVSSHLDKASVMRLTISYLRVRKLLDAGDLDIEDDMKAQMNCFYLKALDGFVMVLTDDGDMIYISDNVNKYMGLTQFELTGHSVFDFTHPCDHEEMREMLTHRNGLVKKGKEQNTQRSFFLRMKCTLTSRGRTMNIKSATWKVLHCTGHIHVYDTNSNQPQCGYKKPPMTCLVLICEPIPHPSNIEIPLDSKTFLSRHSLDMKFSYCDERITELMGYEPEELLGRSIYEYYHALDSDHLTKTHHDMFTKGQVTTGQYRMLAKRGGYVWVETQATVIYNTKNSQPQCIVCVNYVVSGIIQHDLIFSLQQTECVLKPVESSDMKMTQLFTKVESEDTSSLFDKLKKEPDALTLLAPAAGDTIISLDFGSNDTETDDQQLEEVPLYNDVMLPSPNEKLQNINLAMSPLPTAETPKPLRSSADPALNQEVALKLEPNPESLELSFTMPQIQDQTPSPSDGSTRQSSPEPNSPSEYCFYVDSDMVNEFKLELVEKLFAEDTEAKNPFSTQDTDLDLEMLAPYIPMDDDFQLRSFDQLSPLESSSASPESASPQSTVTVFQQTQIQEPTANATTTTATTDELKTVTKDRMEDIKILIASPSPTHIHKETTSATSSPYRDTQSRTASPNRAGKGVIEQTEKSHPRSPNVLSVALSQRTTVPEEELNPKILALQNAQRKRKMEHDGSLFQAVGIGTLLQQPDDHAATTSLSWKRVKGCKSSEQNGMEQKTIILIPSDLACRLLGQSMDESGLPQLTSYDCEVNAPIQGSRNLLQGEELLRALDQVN
# Sequence of Bile acid receptor (Homo sapiens) (Q96RI1 whole entry, looked up): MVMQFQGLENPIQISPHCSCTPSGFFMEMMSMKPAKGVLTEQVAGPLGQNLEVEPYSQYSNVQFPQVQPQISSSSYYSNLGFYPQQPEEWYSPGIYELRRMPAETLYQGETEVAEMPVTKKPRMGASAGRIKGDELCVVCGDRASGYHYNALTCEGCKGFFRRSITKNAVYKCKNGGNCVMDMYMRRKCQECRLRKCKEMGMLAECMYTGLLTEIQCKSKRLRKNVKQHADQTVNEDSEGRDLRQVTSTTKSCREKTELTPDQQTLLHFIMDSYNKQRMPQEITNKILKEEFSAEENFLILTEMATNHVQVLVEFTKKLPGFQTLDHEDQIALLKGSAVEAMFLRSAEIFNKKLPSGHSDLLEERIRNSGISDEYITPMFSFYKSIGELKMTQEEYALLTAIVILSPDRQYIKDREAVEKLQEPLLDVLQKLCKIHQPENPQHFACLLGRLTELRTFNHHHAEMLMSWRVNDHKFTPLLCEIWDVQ
smiles,measurement,setting,value
On1ccccc1=S,outcome,[1],inactive
same,outcome,[2],inactive
same,outcome,[3],inactive
same,outcome,[4],inactive
same,outcome,[5],inactive
same,outcome,[6],inactive
same,AC50,[7],26 µM (active)
same,outcome,[8],inactive
same,outcome,[9],inactive
same,outcome,[10],inactive
same,outcome,[11],inactive
same,outcome,[12],inactive
same,outcome,[13],inactive
same,outcome,[14],inactive
same,outcome,[15],inactive
same,outcome,[16],inactive
same,outcome,[17],inactive
same,outcome,[18],inactive
same,outcome,[19],inactive
CNCc1ccc(NC(=O)c2c[nH]c3c2C(=O)CCC3)cc1,outcome,[1],inactive
same,AC50,[2],71.1 µM (active)
same,outcome,[3],inactive
same,outcome,[4],inactive
same,outcome,[5],inactive
same,outcome,[6],inactive
same,outcome,[7],inactive
same,outcome,[9],inactive
same,outcome,[10],inactive
same,outcome,[11],inactive
same,outcome,[12],inactive
same,outcome,[13],inactive
same,outcome,[14],inactive
same,outcome,[15],inactive
same,outcome,[16],inactive
same,outcome,[17],inactive
same,outcome,[18],inactive
same,AC50,[19],24.1 µM (active)
O=C(O)c1cccc(Oc2ccccc2)c1,outcome,[1],inactive
same,outcome,[2],inactive
same,outcome,[3],inactive
same,outcome,[4],inactive
same,outcome,[5],inactive
same,outcome,[6],inactive
same,outcome,[7],inactive
same,outcome,[9],inactive
same,outcome,[10],inactive
same,outcome,[11],inactive
same,AC50,[12],48.3 µM (active)
same,outcome,[13],inactive
same,outcome,[14],inactive
same,outcome,[15],inactive
same,outcome,[16],inactive
same,outcome,[17],inactive
same,outcome,[18],inactive
same,outcome,[19],inactive
O=C1CCCCCN1,outcome,[20],inactive
same,outcome,[2],inactive
same,outcome,[3],inactive
same,outcome,[4],inactive
same,outcome,[5],inactive
same,outcome,[6],inactive
same,outcome,[7],inactive
same,outcome,[8],inactive
same,outcome,[9],inactive
same,outcome,[10],inactive
same,outcome,[11],inactive
same,outcome,[12],inactive
same,outcome,[13],inactive
same,outcome,[14],inactive
same,outcome,[15],inactive
same,outcome,[16],inactive
same,outcome,[17],inactive
same,outcome,[18],inactive
same,outcome,[19],inactive
CC(=O)OC[C@H]1O[C@@](COC(C)=O)(O[C@H]2O[C@H](COC(C)=O)[C@@H](OC(C)=O)[C@H](OC(C)=O)[C@H]2OC(C)=O)[C@@H](OC(C)=O)[C@@H]1OC(C)=O,outcome,[1],inactive
same,outcome,[2],inactive
same,outcome,[3],inactive
same,outcome,[4],inactive
same,outcome,[5],inactive
same,outcome,[6],inactive
same,outcome,[7],inactive
same,outcome,[8],inactive
same,outcome,[10],inactive
same,AC50,[11],20.1 µM (active)
same,outcome,[13],inactive
same,outcome,[15],inactive
same,outcome,[16],inactive
same,outcome,[17],inactive
same,outcome,[18],inactive
same,outcome,[19],inactive
CC/C(=C\C(=N/O)C(N)=O)C(C)[N+](=O)[O-] (stereo not given),outcome,[1],inactive
same,outcome,[2],inactive
same,outcome,[3],inactive
same,outcome,[4],inactive
same,outcome,[5],inactive
same,outcome,[6],inactive
same,outcome,[7],inactive
same,outcome,[9],inactive
same,outcome,[10],inactive
same,outcome,[11],inactive
same,outcome,[12],inactive
same,outcome,[13],inactive
same,outcome,[14],inactive
same,outcome,[15],inactive
same,outcome,[16],inactive
same,outcome,[17],inactive
same,outcome,[18],inactive
same,AC50,[19],100 µM (active)
CCOC(=O)CC(CC(=O)OCC)(OC(C)=O)C(=O)OCC,outcome,[20],inactive
same,outcome,[2],inactive
same,outcome,[3],inactive
same,outcome,[4],inactive
same,outcome,[5],inactive
same,outcome,[6],inactive
same,outcome,[7],inactive
same,outcome,[8],inactive
same,outcome,[9],inactive
same,outcome,[10],inactive
same,AC50,[11],27.3 µM (active)
same,outcome,[13],inactive
same,outcome,[15],inactive
same,outcome,[16],inactive
same,outcome,[17],inactive
same,outcome,[18],inactive
same,outcome,[19],inactive

# — PubChem BioAssay (EPA / NIEHS)
